Source: article PMC5540273 (PLoS ONE, 2017)

Key:
Conditions in all cases: concentration: 1 μM, replicates: in singlicate; n = 1
[1] = test system: ALK
[2] = test system: T1, AMPK-alpha1
T1 construct: gene PRKAA1

[3] = test system: T2, AMPK-alpha2
T2 construct: gene PRKAA2

[4] = test system: ANKK1
[5] = test system: T3, ARK5
T3 construct: gene NUAK1

[6] = test system: T4, ASK1
T4 construct: gene MAP3K5

[7] = test system: T5, ASK2
T5 construct: gene MAP3K6

[8] = test system: AURKA
[9] = test system: AURKB
[10] = test system: AURKC
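Note: KINOMEscan kinase panel screen.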

Compound	%Inh [1]	%Inh [2]	%Inh [3]	%Inh [4]	%Inh [5]	%Inh [6]	%Inh [7]	%Inh [8]	%Inh [9]	%Inh [10]
COc1cccc(C2=C(Nc3cccc(C(=O)O)c3)C(=O)NC2=O)c1 [SB-390770]	0%	45%	16%	70%	0%	5%	4%	21%	31%	14%
Cc1ccc(-c2ccc3c(ccc4sc5c(c43)NC[C@@H](C)N=C5N(C)C)n2)cn1	4%	0%	0%	0%	0%	0%	0%	0%	0%	0%
CCC(=O)c1c(-c2ccccc2)c2cc(Cl)ccc2c(=O)n1Cc1cc(S(C)(=O)=O)n(CCC(C)(C)O)n1	0%	19%	15%	8%	10%	15%	8%	16%	17%	12%
OCCCNc1nccc(-c2c(-c3cccc(C(F)(F)F)c3)nn3cc(C(F)(F)F)ccc23)n1 [GW630813]	0%	0%	0%	5%	0%	0%	0%	17%	0%	7%
Cl.NS(=O)(=O)c1cccc(Nc2cc(-c3ccc(F)cc3)n[nH]2)c1 [GW824645]	0%	0%	18%	0%	0%	0%	0%	4%	29%	0%
Fc1cccc(CSc2nnc(-c3ccc4c(c3)CCO4)o2)c1	79%	13%	17%	35%	11%	11%	22%	9%	20%	0%
COc1ccc(Nc2nccc(N3CCC(NS(=O)(=O)c4ccc(NC(C)=O)cc4)C3)n2)cc1 (stereo not drawn) [GSK1379729]	16%	20%	17%	8%	25%	7%	9%	7%	14%	30%
Nc1nc(-c2ccccc2F)c(-c2ccnc3ccccc23)s1 [GW560459]	31%	0%	1%	16%	0%	3%	0%	0%	5%	17%
O=C(Nc1n[nH]c2nc(-c3ccccc3)c(Br)cc12)C1CC1 [SB-708998]	1%	12%	18%	14%	0%	0%	0%	7%	4%	36%
COc1cc2ncn(-c3cc(OCc4ccncc4)c(C(N)=O)s3)c2cc1OC [GSK336313]	20%	0%	0%	0%	16%	6%	0%	17%	0%	4%
O=C(NCc1cccs1)c1cc(C(=O)c2c(Cl)cccc2Cl)c[nH]1 [GW823670]	0%	8%	0%	0%	0%	19%	0%	0%	9%	1%
CCC(=O)c1c(-c2ccccc2)c2cc(Cl)ccc2c(=O)n1Cc1cc(C(=O)NC2CC2)n(C)n1	32%	22%	5%	0%	0%	0%	0%	22%	26%	0%
Cl.c1ccc(Cn2cnc3cc(Nc4ncnc5ccccc45)ccc32)cc1 [GW272142]	21%	0%	0%	0%	0%	4%	2%	0%	19%	14%
O=C(Nc1n[nH]c2nc(-c3ccccc3)c(Cl)cc12)C1CC1 [SB-734909]	15%	0%	10%	19%	1%	0%	21%	28%	33%	25%
COc1cc2nccc(Nc3ccc(OCc4ccc(NC(C)=O)cc4)cc3)c2cc1OC.Cl [GW440135]	5%	15%	10%	0%	28%	3%	0%	0%	0%	0%
COc1cc(OC)cc(-c2cc3cnc(N)nc3nc2NC(=O)NC(C)(C)C)c1	0%	0%	15%	0%	0%	0%	0%	0%	0%	0%
CCS(=O)(=O)c1ccc(OC)c(Nc2ncc(-c3ccc(F)cc3)o2)c1.Cl [GW591947]	22%	8%	17%	7%	3%	0%	0%	3%	0%	26%
Cc1ccccc1COc1cc(-n2cnc3cc(Cl)ccc32)sc1C(N)=O [GW813349]	23%	0%	3%	26%	0%	18%	0%	26%	2%	31%
